# According to the supplement of paper PMC7366291:
# Where a name gives a salt, the structure may show the parent alone. ± gives the standard deviation of the averaged measurements.
# Tested on: Danio rerio Tg(wt1b:EGFP) embryo, pronephros
# Experiment: pronephric angle neck segment to proximal convoluted tubule (mean of left and right), fold change vs DMSO control; higher = larger pronephric angle
# Details: 25 µM; exposure: 24-48 hpf
# Outline: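 Using a Fiji macro, distances and angles were calculated from 16 reference points set by hand on maximum projections of pronephroi imaged dorsally (470 nm, 10 z-slices) in agarose-filled 96-well plates. The dechorionated Tg(wt1b:EGFP) zebrafish embryos had received 25 μM compound in 0.5% DMSO in HEPES-buffered E3 with 0.003% PTU from 24 to 48 hpf at 28.5°C. Values more than 2 SD from a feature's mean were excluded. Each feature appears as a fold change over the mean of DMSO-treated embryos from the same day.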
row,SMILES,pronephric angle neck segment
1,CO/N=C(\C(=O)N[C@@H]1C(=O)N2C(C(=O)OC(C)OC(C)=O)=C(COC(N)=O)CS[C@H]12)c1ccco1 (stereo partly drawn) [Cefuroxime axetil],1.04 ± 0.088
2,CCCNC(C)(C)COC(=O)c1ccccc1 [Meprylcaine hydrochloride],0.9842 ± 0.0035
3,NC(=O)N/N=C/c1ccc([N+](=O)[O-])o1 [Nitrofural],0.982 ± 0.017
4,CS(=O)(=O)c1ccc([C@@H](O)[C@@H](CF)NC(=O)C(Cl)Cl)cc1 [Florfenicol],1.01 ± 0.034
5,CC1COc2c(N3CCN(C)CC3)c(F)cc3c(=O)c(C(=O)O)cn1c23 (stereo not drawn) [Ofloxacin],1.06 ± 0.038
6,CCCC(C(=O)OCCN(CC)CC)(c1ccccc1)c1ccccc1 [Proadifen hydrochloride],1.03 ± 0.037
7,C[C@]12C=CC(=O)C=C1CC[C@@H]1[C@@H]2[C@@H](O)C[C@@]2(C)[C@H]1CC[C@]2(O)C(=O)CO [Prednisolone],1.04 ± 0.02
8,Nc1nc(F)nc2c1ncn2[C@@H]1O[C@H](CO)[C@@H](O)[C@@H]1O [Fludarabine],0.975 ± 0.025
9,CN1CCN2c3ncccc3Cc3ccccc3C2C1 (stereo not drawn) [Mirtazapine],0.994 ± 0.056
10,O=P(O)(O)C(O)(Cc1cccnc1)P(=O)(O)O [Risedronic acid monohydrate],0.975 ± 0.027
11,CCN1CCCC1CNC(=O)c1cc(S(N)(=O)=O)ccc1OC (stereo not drawn) [Sulpiride],0.983 ± 0.032
12,CCN1CCN(c2cc3c(cc2F)c(=O)c(C(=O)O)cn3C2CC2)CC1 [Enrofloxacin],1.01 ± 0.037
13,COc1cc2c(cc1OC)C(=O)C(CC1CCN(Cc3ccccc3)CC1)C2 (stereo not drawn) [Donepezil hydrochloride],0.9843 ± 0.0083
